PubChem BioAssay (NCATS)
Inconclusive results are not listed. The source made the active and inactive calls. Calls come from the whole dose curve; as a rule, active = well fitted curve in either direction with a large enough effect (not every such curve was filed as active); inconclusive = small, poorly fitted or top-dose-only effect, or another doubt; inactive = flat fitted curve, though single readings scatter.

Test: AP1 Signaling Pathway (AID 357);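 note: ME-180 reporter cells stimulated with EGF at its EC50 level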
Conditions: ME-180 (cervical carcinoma) AP-1-bla reporter, EGF-induced, beta-lactamase ratio, 5 h; at 17.2 µM (top of the series) unless noted
In short: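 A ratiometric CCF4 readout (405 nm excitation; 460 and 530 nm emission) quantified AP-1-driven beta-lactamase in ME-180 cells after 5 h with compound and EC50 EGF; AC50 values were derived for activators and inhibitors.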
% is set by controls: 0 for no effect and ±100 for the full control effect.

Activity change, negative = inhibition, inactive:
CNC(=O)c1cc2ccccc2o1 8.83%
CCCCn1c(C)cc2cc(O)ccc21 -15.1%
c1ccc2c(c1)nc(CN1CCOCC1)n1c3ccccc3nc21 25.2%
CC(O)CNc1nc2c(c(=O)n(C)c(=O)n2C)n1CCc1ccccc1 (stereo not drawn) -2.48%
Nc1nc(NC(=O)Cc2ccccc2)nn1-c1ccccc1 5.76%
CCN(CC)c1ncc(C)c(=O)[nH]1 16.3%
C=CCNc1nc(C)nc(OC)n1 8.25%
Fc1ccc(C2C3=C(Nc4ncnn42)c2ccccc2OC3c2ccncc2)cc1 (stereo not drawn) -29%
COc1cc(OC)cc(C(=O)N2CCC(N3CCN(c4ccccc4)CC3)CC2)c1 5.25%
CCOC(=O)C(C)Oc1ccc2c(C)cc(=O)oc2c1C(C)=O (stereo not drawn) 3.53%
CN(C)/C=C1\N=C(c2ccc(Cl)cc2Cl)OC1=O -19.5%
C/C(NC(=O)c1ccccc1F)=C1\C(=O)C[C@@H]2[C@H]1C2(C)C -12.1%
C=CCc1c(C)nc(SCCC)[nH]c1=O 2.81%
COC(=O)C1=C(C)N=C2SC(C)C(=O)N2C1c1ccc(C(=O)OC)cc1 (stereo not drawn) -9.79%
COc1ccc(-c2ncncc2-c2csc(C)n2)c(O)c1 2.87%
COc1ccc(C2Nc3ccccc3C(=O)N2Cc2ccco2)cc1CN1C(=O)c2ccccc2C1=O (stereo not drawn) -19.7%
COc1ccccc1C1(CC(=O)N2CCOCC2)CCOC(C(C)C)C1 (stereo not drawn) 3.63%
Cc1ccc(C(C)C)c(OCCNc2nc3c(c(=O)n(C)c(=O)n3C)n2C)c1 -0.712%
Cc1ccc(N(CC(O)CN2CCCC2)S(=O)(=O)c2ccc(C)cc2)cc1 (stereo not drawn) 0.0608%
Cn1c(SCC(=O)NCc2ccccc2)nc2ccccc21 -0.959%
O=C(O)CCN(CCC(=O)O)c1nnc(SCc2ccccc2)s1 8.29%
C=COC(=O)CSc1nc(-c2cccs2)ccc1C#N 4.27%
N#CCCSCc1ccc(OCC(=O)O)cc1 2.01%

Test: NFAT Signaling Pathway (AID 444);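 note: carbachol stimulus at about its EC50 of 1 µM final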
Conditions: Jurkat NFAT-bla M1, carbachol, beta-lactamase ratio, 5 h; at 17.2 µM (top of the series) unless noted
In short: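 Jurkat cells with NFAT-driven β-lactamase reporter and co-expressed M1 receptor, stimulated with carbachol (final 1 uM, ~EC50), compound titration, 5 h at 37 °C. CCF4 loaded 1 h at RT; 460/530 nm ratio gave %activity and AC50.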

Activity change, negative = inhibition, inactive:
Cc1[nH]nc(-c2ccc(O)cc2O)c1Oc1ccccc1 -25.7%
Cc1ccc(S(=O)(=O)NC(=O)NCc2ccc3c(c2)OCO3)cc1 -5.13%
COc1ccc(OC)c2c1CCC2=O -3.76%
CC1(C)Cc2nc(N)c(C(=O)NCCO)cc2CO1 3.25%
Cc1nc(SCC(N)=O)[nH]c(=O)c1Cc1ccc(OC(C)C)cc1 1.93%
CCSc1nc(N)c2c3c(sc2n1)CCC3 -2.96%
Cc1nc(NS(=O)(=O)c2ccccc2)sc1NC(=O)OCCN(C)C 13.4%
CCOC(=O)CC(=O)CSc1nc(N)c(C#N)c(-c2ccc(F)cc2)c1C#N 7.66%
CC12CCC(C(=O)NCCCN3CCOCC3)(OC1=O)C2(C)C (stereo not drawn) 10.5%
COc1ccc(C2=Nn3c(nnc3-c3ccccn3)SC2)cc1 2.81%
COc1ccc(OC(=O)c2cc3ccccc3o2)cc1 -19.7%
CCN(CC)CCN1C(=O)C(=O)/C(=C(/O)c2ccc(OC(C)C)cc2)C1c1ccncc1 (stereo not drawn) 0.331%
Cc1cc(Cl)ccc1OCC(=O)OC(C)C(=O)N(C)C (stereo not drawn) 17.7%
c1ccc(-n2ncc3c(NCC4CCCO4)ncnc32)cc1 (stereo not drawn) -15.8%
COc1cccc(-c2nn3c(-c4ccccn4)nnc3s2)c1 -17%
CC(=O)c1c(C(C)=O)c(C)n(NC(=O)c2ccncc2)c1C 3.09%
CC1(C)Cc2c(C#N)c(N3CCN(C(=O)c4ccccc4)CC3)nc(-c3ccco3)c2CS1 -24.6%
CNC(=O)c1cc2ccccc2o1 -13.4%
CCCCn1c(C)cc2cc(O)ccc21 -5.83%
c1ccc2c(c1)nc(CN1CCOCC1)n1c3ccccc3nc21 25.2%
CC(O)CNc1nc2c(c(=O)n(C)c(=O)n2C)n1CCc1ccccc1 (stereo not drawn) -12.9%
Nc1nc(NC(=O)Cc2ccccc2)nn1-c1ccccc1 9.17%
CCN(CC)c1ncc(C)c(=O)[nH]1 2.65%
C=CCNc1nc(C)nc(OC)n1 13.9%
Fc1ccc(C2C3=C(Nc4ncnn42)c2ccccc2OC3c2ccncc2)cc1 (stereo not drawn) -17%
COc1cc(OC)cc(C(=O)N2CCC(N3CCN(c4ccccc4)CC3)CC2)c1 -4.18%
CCOC(=O)C(C)Oc1ccc2c(C)cc(=O)oc2c1C(C)=O (stereo not drawn) 2.57%
CN(C)/C=C1\N=C(c2ccc(Cl)cc2Cl)OC1=O -5.67%
C/C(NC(=O)c1ccccc1F)=C1\C(=O)C[C@@H]2[C@H]1C2(C)C -24.9%
C=CCc1c(C)nc(SCCC)[nH]c1=O -9.46%
COC(=O)C1=C(C)N=C2SC(C)C(=O)N2C1c1ccc(C(=O)OC)cc1 (stereo not drawn) -6.71%
COc1ccc(-c2ncncc2-c2csc(C)n2)c(O)c1 -5.52%
COc1ccc(C2Nc3ccccc3C(=O)N2Cc2ccco2)cc1CN1C(=O)c2ccccc2C1=O (stereo not drawn) -14.1%
COc1ccccc1C1(CC(=O)N2CCOCC2)CCOC(C(C)C)C1 (stereo not drawn) 13.2%
Cc1ccc(C(C)C)c(OCCNc2nc3c(c(=O)n(C)c(=O)n3C)n2C)c1 13.4%
Cc1ccc(N(CC(O)CN2CCCC2)S(=O)(=O)c2ccc(C)cc2)cc1 (stereo not drawn) -19.4%
Cn1c(SCC(=O)NCc2ccccc2)nc2ccccc21 1.73%
O=C(O)CCN(CCC(=O)O)c1nnc(SCc2ccccc2)s1 12.2%
C=COC(=O)CSc1nc(-c2cccs2)ccc1C#N -19.4%
N#CCCSCc1ccc(OCC(=O)O)cc1 -0.583%
